The record followed here is the supplement of paper PMC9023506.

Common to all, as to conditions: 10 µM; exposure time: 3 h pre-incubation + 3 h imaging
The subject of experiment [1] is Danio rerio larvae (5 dpf). The experiment in a line: habituation to 1-s acoustic pulses, difference vs DMSO (percentage points (treated minus DMSO)); higher = more of the behaviour than the DMSO vehicle control. The method in brief: (§1)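 Five-days-post-fertilisation wild-type zebrafish larvae were held in 96-well ProxiPlates and exposed to each library drug at a final 10 µM, diluted 1000× from DMSO stocks into egg water, with 48 larvae per drug. Exposure lasted 3 h before and 3 h during imaging at 28.5 °C, with images taken every 6 s across a 3-h program of rest, moving coloured lines and acoustic pulses. An ImageJ macro scored movement and upper-half location, and each behaviour score is the treated-group mean minus the vehicle-group mean, expressed in percentage points.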

Experiment [2] has as its system Danio rerio larvae (5 dpf). The experiment in a line: optomotor response to blue moving lines, difference vs DMSO (percentage points (treated minus DMSO)); higher = more of the behaviour than the DMSO vehicle control. The method in brief:
as §1

The test system of experiment [3] is Danio rerio larvae (5 dpf). The experiment in a line: optomotor response to green moving lines, difference vs DMSO (percentage points (treated minus DMSO)); higher = more of the behaviour than the DMSO vehicle control. The method in brief: as §1
For experiment [4], the system named is Danio rerio larvae (5 dpf). The experiment in a line: activity during period 15 (no stimuli), difference vs DMSO (percentage points (treated minus DMSO)); higher = more of the behaviour than the DMSO vehicle control. The method in brief:
as §1

Experiment [5] has as its system Danio rerio larvae (5 dpf). The experiment in a line: optomotor response to fast red moving lines, difference vs DMSO (percentage points (treated minus DMSO)); higher = more of the behaviour than the DMSO vehicle control. In a few lines: as §1
Experiment [6] has as its system Danio rerio larvae (5 dpf). The experiment can be described thus: startle response to 20-s acoustic pulses, difference vs DMSO (percentage points (treated minus DMSO)); higher = more of the behaviour than the DMSO vehicle control. The method in brief: as §1
The subject of experiment [7] is Danio rerio larvae (5 dpf). The experiment in a line: excitability to 1-s acoustic pulses, difference vs DMSO (percentage points (treated minus DMSO)); higher = more of the behaviour than the DMSO vehicle control. In a few lines:
as §1

Structures can show the parent of a compound that is named as a salt.

Turning to `Nc1nc(Cl)nc2c1ncn2[C@@H]1O[C@H](CO)[C@@H](O)[C@@H]1F` [Clofarabine], in experiment [1], the “habituation to 1-s acoustic pulses” value was -0.305. Besides, in experiment [2], the “optomotor response to blue moving lines” value is 4.47. For the same compound, the “optomotor response to green moving lines” value in experiment [3] amounted to 7.3.
In the case of `CCc1c2c(nc3ccc(OC(=O)N4CCC(N5CCCCC5)CC4)cc13)-c1cc3c(c(=O)n1C2)COC(=O)[C@]3(O)CC`, in experiment [4], the “activity during period 15” value is -8.3. Moreover, the “optomotor response to green moving lines” value in experiment [3] is -1.18.
For the compound `CNCc1ccc(-c2[nH]c3cc(F)cc4c3c2CCNC4=O)cc1` [Rucaparib camsylate], the “optomotor response to green moving lines” value in experiment [3] was determined as 1.55.
`C#C[C@]1(O)CC[C@H]2[C@@H]3CCC4=CC(=O)CC[C@@H]4[C@H]3CC[C@@]21CC` [Levonorgestrel]: the “habituation to 1-s acoustic pulses” value in experiment [1] was -7.34. The “activity during period 15” value in experiment [4] was -6.07. The “optomotor response to green moving lines” value in experiment [3] stood at 5.26. The optomotor response in experiment [5] was determined as 9.62.
On to `CC(=O)O[C@]1(C(C)=O)CC[C@H]2[C@@H]3C=C(C)C4=CC(=O)CC[C@]4(C)[C@H]3CC[C@@]21C` [Megestrol Acetate], for which, in experiment [1], the “habituation to 1-s acoustic pulses” value was -2.13. The “optomotor response to green moving lines” value in experiment [3] was -2.03. In experiment [6], the “startle response to 20-s acoustic pulses” value was -15.1.
Turning to `CCCCNc1cc(C(=O)O)cc(S(N)(=O)=O)c1Oc1ccccc1` [Bumetanide], in experiment [3], the “optomotor response to green moving lines” value is 5.17.
In the case of `COc1ccc([C@@H]2Sc3ccccc3N(CCN(C)C)C(=O)[C@@H]2OC(C)=O)cc1` [Diltiazem hydrochloride], the “habituation to 1-s acoustic pulses” value in experiment [1] is -0.578. The “optomotor response to green moving lines” value in experiment [3] was -3.02. The optomotor response in experiment [5] was -0.971.
In the case of `Clc1ccc(COC(Cn2ccnc2)c2ccc(Cl)cc2Cl)c(Cl)c1` (centres undefined) [Miconazole nitrate], in experiment [4], the “activity during period 15” value was -12.8. Also, in experiment [2], the “optomotor response to blue moving lines” value was -7.42. Also, in experiment [6], the “startle response to 20-s acoustic pulses” value worked out at 4.56. Also, in experiment [5], the optomotor response was -18.6.
Turning to `Cc1cn([C@H]2C=C[C@@H](CO)O2)c(=O)[nH]c1=O` [Stavudine], the “optomotor response to green moving lines” value in experiment [3] came to 1.24. Moreover, the optomotor response in experiment [5] was -8.38.
As to `CC(C)Nc1cccnc1N1CCN(C(=O)c2cc3cc(NS(C)(=O)=O)ccc3[nH]2)CC1` [Delavirdine mesylate], the “habituation to 1-s acoustic pulses” value in experiment [1] is -7.61. Also, in experiment [2], the “optomotor response to blue moving lines” value was -0.42.
In the case of `COc1cc(N)c(Cl)cc1C(=O)NC1CCN(CCCOc2ccc(F)cc2)CC1OC` (centres undefined) [Cisapride], the “habituation to 1-s acoustic pulses” value in experiment [1] was found to be 6.52. Moreover, in experiment [7], the “excitability to 1-s acoustic pulses” value stood at 16.4. The “activity during period 15” value in experiment [4] is -0.757. In addition, the “optomotor response to blue moving lines” value in experiment [2] was 4.41.
Take `CC(C)C(=O)Nc1ccc([N+](=O)[O-])c(C(F)(F)F)c1` [Flutamide]: the “optomotor response to blue moving lines” value in experiment [2] is -17.2. Also, the “startle response to 20-s acoustic pulses” value in experiment [6] is -5.19. In addition, the optomotor response in experiment [5] was -21.1.
As for `COc1cc2nc(N3CCN(C(=O)c4ccco4)CC3)nc(N)c2cc1OC` [Prazosin hydrochloride], in experiment [2], the “optomotor response to blue moving lines” value was found to be 0.0687. The “startle response to 20-s acoustic pulses” value in experiment [6] was determined as 5.19.
Take `Nc1ncn([C@H]2C[C@H](O)[C@@H](CO)O2)c(=O)n1` [Decitabine]: the “activity during period 15” value in experiment [4] stood at 1.76. In addition, the “optomotor response to green moving lines” value in experiment [3] was determined as 0.0025.
On to `CN(CCOc1ccc(NS(C)(=O)=O)cc1)CCc1ccc(NS(C)(=O)=O)cc1` [Dofetilide], for which, in experiment [1], the “habituation to 1-s acoustic pulses” value is 5.42. Besides, the “activity during period 15” value in experiment [4] is -9.09. In experiment [3], the “optomotor response to green moving lines” value is 0.112.
Turning to `CCCc1nc(C(C)(C)O)c(C(=O)O)n1Cc1ccc(-c2ccccc2-c2nnn[nH]2)cc1` [Olmesartan], the “activity during period 15” value in experiment [4] is 4.45. Also, in experiment [2], the “optomotor response to blue moving lines” value turned out to be 3.07. Besides, in experiment [5], the optomotor response was -5.64.
With `C[C@]12CCC(=O)C=C1CC[C@@H]1[C@@H]2[C@@H](O)C[C@@]2(C)[C@H]1CC[C@]2(O)C(=O)CO` [Hydrocortisone], the “optomotor response to green moving lines” value in experiment [3] turned out to be 10.5.
The same measure, in the same setting: the value for `CCCCC(=O)N(Cc1ccc(-c2ccccc2-c2nnn[nH]2)cc1)[C@H](C(=O)O)C(C)C` [Valsartan] was 4.22.
